SMILES strings stand for the structures. About 3,100 (0.84%) of roughly 370,000 compounds were called active. The list comes from a sample in which actives are over-represented; it also holds similar structures and randomly drawn compounds. A number with no mark means an inactive call. No stated cut-off is given here; in the data, active means inhibition above about 9.5%; inactive means the rest.

For 89 molecules, inhibition results are on record in PubChem BioAssay AID720700 (The Scripps Research Institute Molecular Screening Center, 2013).

The test deals with 1-phosphatidylinositol 4,5-bisphosphate phosphodiesterase gamma-1 (Homo sapiens) (UniProt P19174). In words: blockers of human PLCG1 activity – biochemical, fluorescence, purified enzyme, primary screen (AID 720700). Particulars: purified PLC-gamma1, fluorogenic substrate, at 12.2 µM, active compounds read high.
Sequence of 1-phosphatidylinositol 4,5-bisphosphate phosphodiesterase gamma-1 (Homo sapiens) (P19174 whole entry, looked up): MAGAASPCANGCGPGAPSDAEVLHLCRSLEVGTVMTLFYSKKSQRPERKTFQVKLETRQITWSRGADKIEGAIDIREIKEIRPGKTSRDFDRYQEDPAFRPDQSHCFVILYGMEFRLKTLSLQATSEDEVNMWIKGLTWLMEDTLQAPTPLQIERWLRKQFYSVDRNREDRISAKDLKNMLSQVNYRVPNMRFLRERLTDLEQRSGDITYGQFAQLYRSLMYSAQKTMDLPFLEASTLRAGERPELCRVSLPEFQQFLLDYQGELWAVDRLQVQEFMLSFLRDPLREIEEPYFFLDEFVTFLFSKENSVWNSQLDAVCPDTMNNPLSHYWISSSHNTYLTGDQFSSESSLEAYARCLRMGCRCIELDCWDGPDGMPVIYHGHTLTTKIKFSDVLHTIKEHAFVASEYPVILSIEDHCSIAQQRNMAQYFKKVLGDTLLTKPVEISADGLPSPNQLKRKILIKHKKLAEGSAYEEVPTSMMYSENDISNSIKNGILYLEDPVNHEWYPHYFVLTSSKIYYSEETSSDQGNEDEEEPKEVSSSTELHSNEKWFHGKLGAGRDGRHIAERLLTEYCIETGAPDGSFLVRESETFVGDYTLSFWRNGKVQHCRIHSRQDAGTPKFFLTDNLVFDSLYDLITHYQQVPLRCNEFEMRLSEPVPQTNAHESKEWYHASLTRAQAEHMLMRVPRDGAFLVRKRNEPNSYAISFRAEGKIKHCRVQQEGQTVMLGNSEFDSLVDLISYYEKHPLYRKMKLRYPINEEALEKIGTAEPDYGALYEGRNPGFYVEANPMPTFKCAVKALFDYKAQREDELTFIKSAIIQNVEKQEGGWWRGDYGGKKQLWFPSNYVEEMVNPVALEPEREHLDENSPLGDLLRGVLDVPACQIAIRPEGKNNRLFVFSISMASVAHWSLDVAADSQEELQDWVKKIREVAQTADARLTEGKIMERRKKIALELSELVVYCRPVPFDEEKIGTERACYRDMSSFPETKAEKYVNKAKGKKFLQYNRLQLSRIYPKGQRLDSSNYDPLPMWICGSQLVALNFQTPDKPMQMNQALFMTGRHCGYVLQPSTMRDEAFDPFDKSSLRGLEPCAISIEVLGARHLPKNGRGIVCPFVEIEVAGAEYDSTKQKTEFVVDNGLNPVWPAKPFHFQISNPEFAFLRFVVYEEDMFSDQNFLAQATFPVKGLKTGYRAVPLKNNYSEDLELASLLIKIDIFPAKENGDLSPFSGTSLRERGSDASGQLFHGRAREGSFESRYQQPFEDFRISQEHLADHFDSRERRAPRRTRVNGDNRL
By inhibition is commonly meant the relative decrease from the control value, in per cent. Turning to `Cc1cc(C(=O)NN=C/C=C/c2ccco2)n[nH]1`, the inhibition is -16.7%.
The value for `COc1ccc(N2CCN(CCNS(=O)(=O)c3ccc(C(C)(C)C)cc3)CC2)cc1` was -1.02%; that for `CC(C)Cn1cnc2c1c(=O)n(CC(=O)NN)c(=O)n2Cc1ccccc1` was -18.6%; that for `O=C(Nc1cccc([N+](=O)[O-])c1)Nn1cnnc1` was 10.4% (active).
The value for `CCOC(=O)[C@]12CCCC=C1N(Cc1ccc(OC)cc1)C(=O)[C@@H]2CC(=O)NCc1cccs1` was 0.39%; that for `COc1ccc(C(C)=O)cc1COc1ccc(Cl)c(C)c1` was 2.04%.
The value for `COc1ccc2c(C(C)c3ccc(N)cc3)cn(C)c2c1` (centres undefined) was 3.03%; that for `CC(=O)Nc1ccc(OC[C@@H](O)CN2CCC(C(O)(c3ccccc3)c3ccccc3)CC2)cc1` was -0.12%.
`O=S1(=O)c2ccc(Br)cc2OC[C@@H](Cc2ccccc2)N1Cc1cn(Cc2ccco2)nn1`: the inhibition was 6.61%.
The value for `O=C(NCc1ccccc1)[C@H]1CCCN1C(=O)[C@H]1CCCN1C(=O)c1cc(F)cc(F)c1` was 0.04%; that for `COc1ccc(C#CCNCc2ccc(OC)cc2OC)cc1` was 2.01%.
Regarding `O=C1C(=O)N(Cc2ccc(-c3ccsc3)cc2)c2ccc(OC(F)(F)F)cc21`, the inhibition was -5.5%.
As to `COc1ccc(Cn2ccc3ccc(-c4ccc5ccn(Cc6ccccc6C)c5c4)cc32)cc1`, the inhibition was -65%.
The value for `CCOc1c(Br)cc(/C=C2\C(=O)N(CCC#N)N=C2C)cc1OC` was 24.6% (active); that for `O=C(CNC(=O)c1ccc(Br)o1)NCC1CCCO1` (centres undefined) was -1.19%; that for `CCOC(=O)N1CCN(C(=O)C[C@H]2C[C@@]3(C(=O)OC)C(=C[C@H](C(C)(C)C)O[C@@H]3C)N(Cc3ccc(Cl)cc3Cl)C2=O)CC1` was -0.28%.
The value for `Cc1ccc(NC(=S)N(Cc2ccco2)C(C)c2cccs2)cc1` (centres undefined) was 9.84% (active); that for `CCOC(=O)[C@]12CCCC=C1N(Cc1ccc(OC)cc1)C(=O)[C@@H]2CC(=O)N1CCOCC1` was 0.69%; that for `Cc1c[nH]c2cccc(-c3ccc(Cl)cc3)c12` was -12%.
Take `O=C(Nc1ccc(S(=O)(=O)N2CCOCC2)cc1)c1ccc2ncsc2c1`: the inhibition was -4.28%.
For the molecule `CCN(CC)C(=O)CC[C@@H]1CC[C@]2(CCCN(S(=O)(=O)C3CCCCC3)C2)O1`, the inhibition is -1.56%.
Consider `Nc1nc(NCC(=O)O)nc(N2CCCCCC2)c1[N+](=O)[O-]`, for which the inhibition was 9.71% (active).
As to `COc1ccc(CN2C/C(=C/c3ccccc3)N3C(=O)C[C@@H](c4ccccc4)N=C23)c(OC)c1`, the inhibition was -7.12%.
The value for `CCC(=O)Nc1ccc(S(=O)(=O)NCC2CCCO2)cc1` (centres undefined) was 3.4%.
In the case of `O=C(CSc1nc2sc3c(c2c(=O)n1-c1ccccc1)CCCC3)NN=Cc1ccc(OCc2ccccc2)cc1`, the inhibition was -0.49%.
Regarding `O=C(c1ccc2c(c1)OCO2)N1CCNc2ccccc2C1`, the inhibition is 9.9% (active).
In the case of `COc1ccc(S(=O)(=O)N2CCC(C(=O)NCCC(=O)Nc3ccccc3OC)CC2)cc1`, the inhibition is 0.77%.
With `O=c1c2ccccc2nnn1CSc1nnnn1-c1ccccc1`, the inhibition was 2.24%.
The value for `CCC(C)(C)c1ccc(Oc2ccc(NC(=O)COC(=O)C3=COCCO3)cc2)cc1` was 10.1% (active); that for `C[C@@H]1COc2cccc(N3CCCC3)c2S(=O)(=O)N1C` was -3.06%; that for `Nn1c(SCC(=O)Nc2cccc3ccccc23)nnc1-c1cc(-c2ccc(F)cc2)n[nH]1` was -1.09%.
The value for `O=C(CCNC(=O)c1ccc(Br)cc1)Nc1cccc(S(=O)(=O)N2CCCCC2)c1` was -1.23%; that for `COC(=O)NNC1=CC(=O)CC(C)(C)C1` was -1.76%.
For `C=CCN1C(=O)[C@@H](CC(=O)NCC2CCCCC2)[C@]2(C(=O)OC)CCCCC=C12`, the inhibition was -0.08%.
On to `Cc1ccc(N2CC(C(=O)NCCS(=O)(=O)N3CCN(c4ccccc4)CC3)CC2=O)cc1` (centres undefined), for which the inhibition is 10.4% (active).
The value for `CC(=O)c1cccc(OCC(=O)OCC(=O)Nc2cc(S(=O)(=O)N3CCCCC3)ccc2C)c1` was 1.9%.
On to `N#C[C@]1(S(=O)(=O)c2ccccc2)C[C@@H]2ON=C(c3cccc(Br)c3)[C@@H]2C1`, for which the inhibition was 9.78% (active).
For the molecule `CCCCOCCCNC(=O)C[C@H]1C[C@@]2(C(=O)OC)C(=C[C@H](COCc3ccccc3)O[C@@H]2C)N(Cc2cccc3ccccc23)C1=O`, the inhibition was 2.09%.
With `Cc1ccc(-n2c(SCC(=O)Nc3ccc(S(=O)(=O)Nc4nccs4)cc3)nnc2-c2ccccn2)cc1`, the inhibition was -1.19%.
Consider `O=C(CSc1nnc(-c2ccncc2)n1-c1ccc(Cl)cc1)Nc1ccc(C(=O)O)cc1`, for which the inhibition is -0.57%.
Take `Cc1cc(O)c(NC(=O)c2ccc(C)c([N+](=O)[O-])c2)cc1C`: the inhibition was 4.76%.
On to `COc1ccc(-c2ccc(CN3C(CC(C)C)C(=O)N(Cc4cn(CC5CCCCC5)nn4)CCS3(=O)=O)cc2)cc1` (centres undefined), for which the inhibition is 13.6% (active).
The value for `Cc1ccccc1NC(=O)COC(=O)c1ccc(Sc2ncn[nH]2)c([N+](=O)[O-])c1` was -0.83%.
On to `C=CCNC(=O)C12CC3CC(C1)CC(C(=O)NCC=C)(C3)C2`, for which the inhibition is -0.37%.
For `O=C(COC(=O)Cc1ccccc1F)NCCc1ccccc1`, the inhibition is -0.55%.
Turning to `CCCCCN1CCCCC(NC(=O)C(C)CCC)C1=O` (centres undefined), the inhibition was 0.76%.
Regarding `O=C(C(=O)N1CCN(c2ccccc2)CC1)c1ccc2c(c1)OCO2`, the inhibition is -0.77%.
Take `COC(=O)Cc1ccc(NC(=S)NCc2ccco2)cc1`: the inhibition was 2.1%.
For `CN(C(=O)c1cccc(NC(=O)Cc2cccc([N+](=O)[O-])c2)c1)C1CCCCC1`, the inhibition was 8.53%.
The value for `O=C(Nc1nc2ccc(Cl)cc2s1)c1cc(-c2ccc(Cl)cc2)nc2ccccc12` was 6.56%; that for `O=C(NCc1ccco1)C1CCCN(S(=O)(=O)c2ccc(Cl)s2)C1` (centres undefined) was 2.2%; that for `COC(=O)[C@@]12CCCCC3=C1N(CCC3)C(=O)[C@H]2CC(=O)NCc1cccc2ccccc12` was 3.71%.
The value for `Cc1ccc(S(=O)(=O)N2CCCCC2)cc1NC(=O)CCNC(=O)c1ccccc1` was 11.6% (active); that for `COC(=O)[C@]12C[C@H](CC(=O)N3CCOCC3)C(=O)N(Cc3ccc(Cl)cc3Cl)C1=C[C@H](COCc1ccccc1)O[C@@H]2C` was 1.02%.
With `COC(=O)C1CN(CC(C)C)CCS(=O)(=O)N1Cc1ccc(C)cc1` (centres undefined), the inhibition was 2.01%.
The value for `Cc1ccc(-n2c(SCC(=O)Nc3cccc4ccccc34)nnc2-c2ccccn2)cc1` was -0.11%; that for `C=CCSC(CC)(CC)C(N)=O` was 11.9% (active); that for `COCCCn1c(SCC(=O)Nc2ccccc2)nnc1-c1ccncc1` was -0.81%.
For the molecule `COc1ccccc1CNC(=O)CCCN1C(=O)NC2(CCCC2)C1=O`, the inhibition is 1.01%.
Regarding `CC(C)(C)OC(=O)NCCc1ccccc1/C=C/S(=O)(=O)NCc1ccc(F)cc1`, the inhibition is -0.15%.
Consider `COc1ccccc1C(=O)Nc1ccc(OCC(=O)N2CCCCC2)cc1`, for which the inhibition was 3.96%.
Regarding `CCn1c(SCC(=O)N/N=C/c2ccccc2OCC(=O)O)nnc1-c1ccc(C(C)(C)C)cc1`, the inhibition was -0.82%.
The value for `CCn1c(SCC(=O)N2CCCC2=O)nc2ccccc21` was 3.16%; that for `O=C(C(c1ccccc1)c1ccccc1)N1CCN(CC(O)COc2ccccc2)CC1` (centres undefined) was 9.59% (active); that for `CCCCN=C1N/C(=C\c2ccco2)C(=O)N1c1ccccc1` was -18.1%.
The value for `CC(C)N1CCCCC(NC(=O)C(C)(C)C)C1=O` (centres undefined) was -0.44%; that for `O=C(NCc1ccccc1Cl)c1ccc2c(=O)n(CC3CCCO3)c(=S)[nH]c2c1` (centres undefined) was 2.56%.
As for `C=CCOc1ccccc1/C=N/NC(=O)Cc1ccccc1`, the inhibition is 13.9% (active).
The value for `CCOC(=O)[C@@]12CCC3=C1N(CCC3)C(=O)[C@H](CC(=O)N1CCN(C(=O)c3ccco3)CC1)C2` was -1.32%.
For the molecule `O=S(=O)(c1ccccc1)N1CCC(c2nc3ccccc3o2)CC1`, the inhibition was -4.98%.
On to `COc1ccc(-n2c(SCC(=O)Nc3ccccc3-c3ccccc3)nnc2-c2cccnc2)cc1`, for which the inhibition was -0.54%.
The value for `C=CCN(C(=O)[C@@H](CCCC)[C@@H](O)c1ccc(Cl)cc1)c1ccccc1` was -0.11%; that for `CCCc1ccc(OCC(O)CN2CCN(C(=O)OCC)CC2)cc1` (centres undefined) was 8.68%.
The value for `Cn1c(=O)n(C)c2cc(NS(=O)(=O)c3ccc(F)cc3)ccc21` was 0.25%; that for `CC(=O)c1ccc(N2CCN(CC(=O)Nc3ccccc3N3CCOCC3)CC2)cc1` was -2.41%; that for `O=C(CSc1ccccc1)Nc1cccc(S(=O)(=O)N2CCOCC2)c1` was 11.5% (active).
The value for `O=C(CSc1ccccc1)Nc1cccc(S(=O)(=O)N2CCCCC2)c1` was 5.78%; that for `Cc1ccc(-n2c(SCC(=O)Nc3ccc(S(=O)(=O)Nc4nccs4)cc3)nnc2-c2cccnc2)cc1` was 6.23%; that for `CCCC[C@H]1C2CC(OC(=O)NCc3ccccc3)C(C2)[C@H]2CCCCN21` (some centres undefined) was -1.64%.
Take `C[C@H](C(=O)N(C)c1ccccc1)[C@@H](O)c1ccc(Cl)cc1`: the inhibition is 0.47%.
The value for `C=CS(=O)(=O)N(Cc1nnn(Cc2ccccc2)c1Br)[C@H](C(=O)OC)C(C)C` was 2.5%; that for `Cc1cc(NC(=O)CN2C(=O)NC(CC(C)C)C2=O)no1` (centres undefined) was 10.2% (active); that for `Cc1ccc(NC(=O)Cc2cccc(F)c2)c(S(=O)(=O)N2CCOCC2)c1` was -42.8%.
On to `COc1ccc(CSc2nnc(-c3cccc(C)c3)n2C)cc1`, for which the inhibition was 1%.
In the case of `CC(NCc1ccco1)C(=O)N1CCCCC1` (centres undefined), the inhibition is -2.37%.
The value for `CCc1c(C)nc(SCC(=O)NC2CCCC2)[nH]c1=O` was 0.69%.
The value for `S=c1[nH]nc(-c2cccnc2)n1/N=C/C(Cl)=C\c1ccccc1` was 12.7% (active); that for `COc1cccc(CSc2nnc(-c3cccnc3)n2Cc2ccccc2)c1` was -0.88%; that for `CC(C)(C)c1ccc(CSc2nnc(-c3cccs3)o2)cc1` was 0.5%.
